Reference: ChEMBL document CHEMBL1157539, “Thousands of chemical starting points for antimalarial lead identification” (Nature, 2010)

Tested on: Plasmodium falciparum
Test: GSK_TCMDC: Inhibition of Plasmodium falciparum 3D7 in whole red blood cells, using parasite LDH activity as an index of growth. Test compounds present at 2uM
Type: functional

Row | SMILES | Inhibition
1 | CCn1cc(CN2CCCC(C(=O)Nc3ccc(-c4nc5ccccc5[nH]4)cc3)C2)c(C)n1 (centres undefined) | 100%
2 | Cc1cc(C(=O)Nc2ccc3c(ccn3C3CCCN(Cc4ccc(C(F)(F)F)cc4F)CC3)c2)no1 (centres undefined) | 92%
3 | CCNCc1cccc(-c2ccc3ccnc(N)c3c2)c1 | 100%
4 | CCOCCCNc1ncc(-c2ccsc2)c(-c2nc(C)cs2)n1 | 89%
5 | O=C(NCc1cccc(F)c1)Nc1ccc(-c2cccc(-c3nc4ccccc4[nH]3)c2)cc1 | 86%

Tested on: Plasmodium falciparum
Test: GSK_TCMDC: Inhibition of Plasmodium falciparum Dd2 in whole red blood cells, using parasite LDH activity as an index of growth. Test compounds present at 2uM
Type: functional

Row | SMILES | Inhibition
6 | O=C(/C=C/c1ccc(Cl)c(Cl)c1)N1CCC(CN2CCC(Cc3nc4ccccc4[nH]3)CC2)CC1 | 95%
7 | CCc1cc(NC(=O)Nc2ccnc3ccccc23)ccc1OC.Cl | 24%
8 | COc1cc2nc(NCC3CCN(C(=O)c4ccc(-c5ccc(C(=O)N(C)C)cc5C)cc4)CC3)nc(N)c2cc1OC | 34%
9 | N#CCOc1c(C2CCN(CCCCNC(=O)c3ccc(-c4ccc(C(F)(F)F)cc4)cc3)CC2)ccc2c1CCCC2 | 48%
10 | Oc1ccc(-c2cc(-c3ccc(O)cc3)nc(-c3ccccc3)n2)cc1 | 97%
11 | O=C(Nc1ccc(-c2nc3ccccc3[nH]2)cc1)C1CCCN(CC2CC2)C1 (centres undefined) | 8%
12 | CCc1c[nH]c2c(N3CCCC3=O)cc(C(=O)N[C@@H](Cc3ccccc3)[C@H](O)CNC(C)(C)c3cccc(OC)c3)cc12 | 98%
13 | Cc1[nH]c(C)c(-c2ccc(OCc3cccc(C(F)(F)F)c3)nc2)c(=O)c1Br | 97%
14 | Cn1c(NC(=O)CCCCCNC(=O)c2ccc(O)c(-c3ccc(Cl)c(Cl)c3)c2)nc2ccccc21 | 55%
